Consider 5 compounds from PubChem BioAssay.

Assay [1] can be described thus: compounds binding Alexa647 anti-His antibody – biochemical, small-molecule microarray, 635 nm fluorescence, artefact control for SMM control protein annotation, primary screen (AID 1128).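 Further: score merges feature fluorescence with signal-to-noise for each printed compound spot.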 The settings on record: higher = more signal.
Assay [2] deals with Human papillomavirus type 1a E7 protein (residues 1-88). Briefly: HPV1a E7 small-molecule binders, primary screen, biochemical, small-molecule microarray, residues 1-88, 635 nm (AID 1129). To be noted: small-molecule microarray binding, fluorescence 635 nm; higher = more signal.
In assay [3] the target is Focal adhesion kinase 1 (Homo sapiens) (UniProt Q05397). Briefly: PTK2 protein binding on printed compound slides – biochemical, small-molecule microarray, 635/667 nm fluorescence, BSA, DTT, primary screen (AID 1130).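 Further: composite of spot emission at 667 nm and signal to noise over triplicate slides.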 To be noted: 635 nm fluorescence, higher = more signal.
The subject of assay [4] is Fibrinogen (Alexa647-labelled). Briefly: Alexa647-fibrinogen binding to printed small molecules – biochemical, small-molecule microarray, 635/667 nm fluorescence, artefact control for SMM control-protein annotation, profiling panel (AID 1131).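 Further: z-score merges 667 nm fluorescence with per-spot signal-to-noise over triplicate slides.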 To be noted: fibrinogen-A647 binding fluorescence, higher = more signal.
Assay [5] concerns the target Follistatin (Homo sapiens) (UniProt P19883). Put plainly: FST protein binding to printed compounds – biochemical, small-molecule microarray, 635/667 nm fluorescence, primary screen (AID 1132). The settings on record: 635 nm fluorescence, higher = more signal.
Assay [6] deals with Fibroblast growth factor 2 (Homo sapiens) (UniProt P09038). Briefly: basic fibroblast growth factor binding to printed compounds – biochemical, small-molecule microarray, 635/667 nm fluorescence, primary screen (AID 1133). To be noted: FGF2, fluorescence 635/667, higher = more signal.
Assay [7] is described as follows: JC-1 mitochondrial potential readout, lung cancer cells – cell-based, A549, JC-1 fluorescence, basal, 24 h, 100 nL, profiling panel (AID 1138).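 Further: A549 lung adenocarcinoma cells under basal conditions with no added stimulus; test concentration not given here.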 To be noted: higher = more signal.
A further assay deals with Lefty1. Briefly: Lefty1 protein binding to printed compounds – biochemical, small-molecule microarray, 635/667 nm fluorescence, primary screen (AID 1139). To be noted: fluorescence 635/667, higher = more signal.
The test system of assay [8] is wheat germ agglutinin (Triticum aestivum), Alexa647-labelled. Briefly: Alexa647-WGA lectin binding to printed small molecules – biochemical, small-molecule microarray, 635/667 nm fluorescence, artefact control for SMM control-protein annotation, profiling panel (AID 1140).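 Further: score merges 667 nm feature emission with signal to noise over triplicate slides.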 To be noted: WGA-A647 binding, 635 nm fluorescence, higher = more signal.
In assay [9] the target is Luciferin 4-monooxygenase (Photinus pyralis) (UniProt P08659). Briefly: inhibition of purified Photinus pyralis luciferase – biochemical, luminescence, purified enzyme, 2006 set, primary screen (AID 1141).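 Further: cell-free assay with purified firefly luciferase at 100 ng per well in PBS; test concentration not given here.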 To be noted: purified firefly luciferase, SteadyGlo luminescence, 30 min; higher = more signal, called active from +8 up or from −8 down.
In assay [10] the test system is Wnt5a (protein binding on small-molecule microarray). Briefly: small molecules binding Wnt5a protein – biophysical, small-molecule microarray, 635/667 nm fluorescence, primary screen (AID 1142).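 Further: fluorescence read at 667 nm with signal to noise per printed feature.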 To be noted: 635 nm fluorescence, higher = more signal.
Assay [11] can be described thus: ATP-based viability of Huh7 replicon cells – cell-based, CellTiter-Glo luminescence, basal, 48 h, cytotoxicity control for HCV replication inhibitor project, primary screen (AID 1143).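 Further: Huh7 hepatoma cells carrying a hepatitis C replication reporter with no stimulus; test concentration not given here.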 The settings on record: higher = more signal, called active from +8 up or from −8 down. On the technique in general: Replicon systems follow genome replication, usually without infectious particles.

Assay [12] in a line: Pseudomonas biofilm growth suppression – PAO1 strain, BacTiter-Glo luminescence, LB-PBS, primary screen (AID 1144). To be noted: P. aeruginosa PAO1 biofilm, 12 h, higher = more signal.
The nature of assay [13]: basal CRE-LacZ reporter activity in PC12 – cell-based, unstimulated, primary screen (AID 1145). To be noted: no forskolin, luminescence, 4.5 h, higher = more signal, called active from +8 up or from −8 down.
A short description of assay [14]: forskolin-driven CRE-LacZ activity in PC12 – cell-based, CRE-LacZ reporter, forskolin-stimulated, primary screen (AID 1146).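 Further: PC12 cells with 6xCRE LacZ reporter stimulated by forskolin 10 µM; beta-galactosidase reporter signal reflecting CREB driven transcription.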 To be noted: luminescence, 4.5 h, higher = more signal, called active from +8 up or from −8 down.
Assay [15] deals with Streptavidin (Streptomyces avidinii) (UniProt P22629). Put plainly: compounds binding control protein streptavidin – biophysical, small-molecule microarray, 635/667 nm fluorescence, artefact control for SMM compound annotation, primary screen (AID 1147).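 Further: signal reflects streptavidin binding to arrayed compounds as a control protein.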 The settings on record: higher = more signal.
A short description of assay [16]: probe aInhba binding on compound microarray – biochemical, small-molecule microarray, 635/667 nm fluorescence, primary screen (AID 1148).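 Further: score merges 667nm spot fluorescence with signal-to-noise for antibody binding to printed compounds.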 The settings on record: higher = more signal.
The target of assay [17] is Torsin-1A (Homo sapiens) (UniProt O14656). Briefly: TOR1A wild-type binding on microarray – cell lysate, small-molecule microarray, lysate, 635/667 nm, primary screen (AID 1149). To be noted: COS7 hTOR1A-WT lysate, 635 nm fluorescence, higher = more signal.
Assay [18] shares this target. Put plainly: torsin A mutant lysate binding on microarrays – cell lysate, small-molecule microarray, COS7 lysate, 635/667 nm fluorescence, primary screen (AID 1150).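 Further: score pools 667 nm emission and signal to noise measuring lysate protein binding.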 To be noted: COS7 hTOR1A mutant lysate, 635 nm fluorescence, higher = more signal.
In assay [19] the test system is Sonic hedgehog protein (Shh). Put plainly: Sonic hedgehog microarray binding compounds – biochemical, small-molecule microarray, 635/667 nm fluorescence, primary screen (AID 1151).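 Further: Shh protein binding to compounds spotted on small-molecule microarray slides; score combines spot fluorescence intensity with signal-to-noise across triplicate slides.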 To be noted: 635 nm fluorescence, higher = more signal.

Activity calls are given as the source filed them. Unless noted, how the calls were made is not given here.

Sequence of Torsin-1A (Homo sapiens) (O14656 whole entry, looked up): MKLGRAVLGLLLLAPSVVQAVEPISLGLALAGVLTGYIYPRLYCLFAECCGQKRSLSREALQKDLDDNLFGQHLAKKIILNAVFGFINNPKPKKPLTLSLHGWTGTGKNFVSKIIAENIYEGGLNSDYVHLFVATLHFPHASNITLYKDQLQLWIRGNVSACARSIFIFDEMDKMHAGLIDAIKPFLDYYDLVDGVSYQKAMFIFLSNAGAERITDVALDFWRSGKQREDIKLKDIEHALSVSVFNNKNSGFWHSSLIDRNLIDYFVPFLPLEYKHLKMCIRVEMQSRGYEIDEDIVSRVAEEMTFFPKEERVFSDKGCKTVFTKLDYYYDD
Sequence of Focal adhesion kinase 1 (Homo sapiens) (Q05397 whole entry, looked up): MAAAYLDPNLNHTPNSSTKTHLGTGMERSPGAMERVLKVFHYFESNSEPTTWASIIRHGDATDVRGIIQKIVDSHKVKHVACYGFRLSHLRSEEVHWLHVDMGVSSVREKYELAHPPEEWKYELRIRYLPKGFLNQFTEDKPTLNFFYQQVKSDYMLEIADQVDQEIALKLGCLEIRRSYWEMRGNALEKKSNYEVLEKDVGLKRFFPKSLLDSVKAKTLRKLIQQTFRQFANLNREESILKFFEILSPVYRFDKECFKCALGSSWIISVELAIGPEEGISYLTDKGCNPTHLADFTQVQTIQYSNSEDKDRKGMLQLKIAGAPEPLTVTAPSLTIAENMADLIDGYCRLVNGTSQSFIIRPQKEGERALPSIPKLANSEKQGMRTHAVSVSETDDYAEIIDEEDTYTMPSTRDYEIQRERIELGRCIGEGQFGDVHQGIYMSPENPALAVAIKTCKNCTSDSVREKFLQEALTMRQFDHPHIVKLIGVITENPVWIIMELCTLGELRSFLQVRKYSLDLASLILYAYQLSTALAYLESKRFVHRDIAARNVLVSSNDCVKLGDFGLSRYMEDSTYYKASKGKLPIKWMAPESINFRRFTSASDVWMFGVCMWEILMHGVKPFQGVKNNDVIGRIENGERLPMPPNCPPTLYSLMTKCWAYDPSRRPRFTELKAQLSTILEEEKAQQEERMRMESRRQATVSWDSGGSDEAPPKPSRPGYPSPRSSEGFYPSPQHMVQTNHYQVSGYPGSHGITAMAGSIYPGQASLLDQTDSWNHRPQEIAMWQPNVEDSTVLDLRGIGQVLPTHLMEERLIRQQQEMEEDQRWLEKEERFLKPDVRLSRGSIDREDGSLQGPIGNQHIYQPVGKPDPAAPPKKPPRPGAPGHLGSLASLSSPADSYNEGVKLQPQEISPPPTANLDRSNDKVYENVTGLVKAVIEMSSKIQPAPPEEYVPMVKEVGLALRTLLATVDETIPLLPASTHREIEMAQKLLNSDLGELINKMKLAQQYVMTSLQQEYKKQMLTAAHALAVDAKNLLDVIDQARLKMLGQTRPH
Sequence of Fibroblast growth factor 2 (Homo sapiens) (P09038 whole entry, looked up): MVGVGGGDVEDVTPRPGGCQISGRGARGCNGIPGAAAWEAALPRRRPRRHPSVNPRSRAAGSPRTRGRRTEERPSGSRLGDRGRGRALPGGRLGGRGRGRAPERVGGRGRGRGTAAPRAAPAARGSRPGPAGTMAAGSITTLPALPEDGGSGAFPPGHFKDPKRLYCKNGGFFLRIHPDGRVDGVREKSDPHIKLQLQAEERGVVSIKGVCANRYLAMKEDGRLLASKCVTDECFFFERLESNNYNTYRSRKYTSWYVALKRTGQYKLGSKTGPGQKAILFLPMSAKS
Sequence of Streptavidin (Streptomyces avidinii) (P22629 whole entry, looked up): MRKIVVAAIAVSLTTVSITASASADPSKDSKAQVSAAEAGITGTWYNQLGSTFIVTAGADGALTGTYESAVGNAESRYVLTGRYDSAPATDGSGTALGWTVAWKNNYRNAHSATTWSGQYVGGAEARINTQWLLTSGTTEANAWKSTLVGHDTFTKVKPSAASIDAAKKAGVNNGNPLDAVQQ
Sequence of Follistatin (Homo sapiens) (P19883 whole entry, looked up): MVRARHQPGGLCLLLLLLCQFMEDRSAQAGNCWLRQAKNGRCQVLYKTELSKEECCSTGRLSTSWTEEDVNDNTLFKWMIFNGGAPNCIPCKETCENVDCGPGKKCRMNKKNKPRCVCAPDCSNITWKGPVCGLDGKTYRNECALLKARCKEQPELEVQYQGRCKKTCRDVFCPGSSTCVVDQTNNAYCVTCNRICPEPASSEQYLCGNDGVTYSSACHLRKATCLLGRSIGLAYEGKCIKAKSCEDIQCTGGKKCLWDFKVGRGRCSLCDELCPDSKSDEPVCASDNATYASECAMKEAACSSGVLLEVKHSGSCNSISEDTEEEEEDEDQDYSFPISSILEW
Sequence of Luciferin 4-monooxygenase (Photinus pyralis) (P08659 whole entry, looked up): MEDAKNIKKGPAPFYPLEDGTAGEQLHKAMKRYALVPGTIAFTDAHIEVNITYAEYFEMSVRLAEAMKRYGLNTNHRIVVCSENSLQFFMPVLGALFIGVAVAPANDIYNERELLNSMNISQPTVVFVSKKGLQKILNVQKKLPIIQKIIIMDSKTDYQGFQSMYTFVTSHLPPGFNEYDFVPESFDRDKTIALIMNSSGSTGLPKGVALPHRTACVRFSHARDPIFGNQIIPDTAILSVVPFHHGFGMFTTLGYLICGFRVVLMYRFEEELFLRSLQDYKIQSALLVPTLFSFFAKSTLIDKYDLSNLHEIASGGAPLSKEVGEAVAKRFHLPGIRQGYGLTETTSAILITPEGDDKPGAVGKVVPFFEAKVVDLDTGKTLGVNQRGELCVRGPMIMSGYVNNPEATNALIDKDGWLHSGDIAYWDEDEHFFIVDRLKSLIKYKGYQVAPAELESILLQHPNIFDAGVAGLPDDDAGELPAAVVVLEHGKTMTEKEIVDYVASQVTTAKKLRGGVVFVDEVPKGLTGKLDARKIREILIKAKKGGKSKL

With `CCCC[C@@H]1C[C@H]1[C@@H](NC(=O)c1ccco1)c1ccc(Cl)cc1`, the composite z-score in assay [1] is 1.26; in assay [2], 1.2; in assay [3], 0.998; in [4], 0.939; in assay [5], 0.0863; in assay [6], -0.488. Further, the composite z-score with Lefty1 was -0.406; in assay [8], 1.21; in assay [10] it was 0.202; in [15], 2.09; in [16], 0.306; with Torsin-1A (Homo sapiens) [17] it was 0.104. Further, the composite z-score with Torsin-1A (Homo sapiens) [18] is 0.481; in assay [19] it was -0.292. The z-score in [7] is 1.88; in assay [9], 1.17 (inactive); in assay [11], -2.63 (inactive); in assay [12], 0.564 (inactive); in assay [13] it was -0.561 (inactive); in assay [14], 0.473 (inactive).
Take `OC([C@@H]1CC(c2ccccc2)=NO1)[C@H]1CC(c2ccccc2)=NO1` (stereo not given in full): the composite z-score is 0.176 in assay [1]; -0.236 in [2]; -0.141 in assay [3]; 0.0985 in [4]; 0.0914 in [5]; 0.128 in [6]. For the same compound, the composite z-score is 0.484 with Lefty1; -0.259 in assay [8]; 0.0286 in assay [10]; 0.133 in assay [15]; 0.027 in assay [16]; 0.0801 with Torsin-1A (Homo sapiens) [17]. The figures for the composite z-score (with Torsin-1A (Homo sapiens) [18]; in assay [19]) were -0.174 and 0.394, respectively. Moreover, the z-score in assay [7] was -0.0913; in assay [9], -1.46 (inactive); in [11] it was -0.263 (inactive); in assay [12] it was -0.00202 (inactive); in [13], 2.31 (inactive); in assay [14] it was -0.487 (inactive).
`O=C1[C@H]2C=C(Br)[C@H](C[C@@H]2OCCCCO)[C@@]12CO2`: the composite z-score in [1] is -0.0684; in [2], -0.123; in [3], -0.14; in assay [4], -0.0973; in assay [5], 0.324; in [6], 0.108. The composite z-score in the assay with Lefty1 was 0.17; in [8], 0.0889; in [10], -0.0251; in assay [15] it was 0.0247; in [16] it was 0.104; with Torsin-1A (Homo sapiens) [17], 0.411. In addition, the composite z-score with Torsin-1A (Homo sapiens) [18] worked out at 0.53; in assay [19], 0.31. The z-score was 0.137 in assay [7]; 0.469 (inactive) in assay [9]; 0.722 (inactive) in assay [11]; 0.56 (inactive) in [12]; 0.22 (inactive) in assay [13]; 0.533 (inactive) in assay [14].
For the compound `COC(=O)[C@@]1(Cc2ccc(F)cc2)[C@H]2c3cc(C(=O)N(C)C)n(Cc4ccc(S(C)(=O)=O)cc4)c3C[C@H]2CN1C(=O)c1ccccc1`, the composite z-score in assay [1] was found to be 0.904; in [2], 0.941; in assay [3] it was 1.16; in assay [4], 1.01; in assay [5], 0.158; in assay [6], 0.0722. The composite z-score with Lefty1 is -0.224; in assay [8], 0.766; in [10], 0.0577; in assay [15] it was 1.02; in assay [16], 0.266; with Torsin-1A (Homo sapiens) [17], 0.33. Also, the composite z-score with Torsin-1A (Homo sapiens) [18] is 0.0685; in [19], -0.447. Besides, the z-score in assay [7] was 0.521; in [9], 0.202 (inactive); in assay [11] it was -0.845 (inactive); in assay [12], -0.65 (inactive); in assay [13], 0.766 (inactive); in assay [14] it was -0.428 (inactive).
As for `COC(=O)C(CC#Cc1ccc2c(c1)[C@]1(C(=O)N2)[C@H](c2ccc(O)cc2)N2[C@H](c3ccccc3)[C@H](c3ccccc3)OC(=O)[C@H]2[C@@H]1C(=O)Nc1nc2ccccc2s1)C(=O)OC`, the composite z-score was 1.8 in [1]; 1.22 in [2]; 0.833 in assay [3]; 0.96 in assay [4]; 1.1 in assay [5]; 1.22 in assay [6]. Moreover, the composite z-score was found to be 1.23 with Lefty1; 0.471 in assay [8]; 0.695 in assay [10]; 0.458 in assay [15]; 0.373 in [16]; 1.41 in the assay with Torsin-1A (Homo sapiens) [17]. Further, the composite z-score was 1.21 in the assay with Torsin-1A (Homo sapiens) [18] and 1.62 in assay [19]. In addition, the z-score in [7] was -1.7; in assay [9] it was -1.63 (inactive); in assay [11], -2.01 (inactive); in assay [12], -1.45 (inactive); in assay [13], 1.15 (inactive); in [14], -0.5 (inactive).
